Reference: PubChem BioAssay AID540276 (National Center for Advancing Translational Sciences (NCATS), 2011)
Hit rate of the full screen: of about 300,000 compounds, about 5,400 (1.8%) were called active. About 28% were inconclusive and are not listed. Calls come from the whole dose curve; tested in HEK293 cells. The sample as a whole holds a higher share of actives than the screen did.

Assay: qHTS for inhibitors of binding or entry into cells for Marburg Virus
Details: Marburg virus pseudotyped entry inhibition, cell reporter; series mostly up to 37.8 µM; activity change, negative = inhibition: at the top concentration
% is set by controls: 0 for no effect and ±100 for the full control effect; potency is the fitted concentration of half-maximal effect.

SMILES	activity change, negative = inhibition	Potency
CC(C)Nc1nnc(SC(C)C(=O)N(C)C2CCCCC2)s1 (centres undefined)	-2.09% [at 46.1 µM] (inactive)	
Cc1ccc(-n2c(-c3ccc([N+](=O)[O-])cc3)nc3ccccc3c2=O)cc1	-30.2% [at 46.1 µM] (inactive)	
CSc1nc(-c2ccccc2)nc(C(Cl)Cl)n1		3.55 µM (active)
CCc1cc(C(=O)c2ccc(OC)cc2)c(NC(=O)CN2CCN(C)CC2)s1		3.55 µM (active)
Cc1ncc(CC(=O)n2cc(C(=O)c3cc(Cl)ccc3O)cn2)s1	9.14% (inactive)	
COc1cccc(/C=N/Nc2ncc(C(F)(F)F)cc2Cl)c1O		0.794 µM (active)
CCn1cc(CN2CCC(C(=O)Nc3cccc(-c4cccc(Cl)c4)c3)CC2)cn1		12.6 µM (active)
COc1cccc(/C=N\NC(=O)C2=NNC(=O)C2C)c1O (centres undefined)	-25.7% (inactive)	
O=C(COC(=O)c1ccccc1C(=O)N1CCN(c2ccccc2)CC1)NCc1ccccc1	-18.8% (inactive)	
Nc1ncnc2c1cnn2C1CC(O)C(CO)O1 (centres undefined)	18.4% (inactive)	
CC(=O)Nc1ccc(NC(=O)CS(=O)(=O)c2cn(CC(=O)N3CCCCC3)c3ccccc23)cc1	8.57% (inactive)	
O=C(Nc1cc(S(=O)(=O)N2CCOCC2)ccc1N1CCOCC1)c1c(F)cccc1Cl	3.28% (inactive)	
Cc1ccc(Oc2cnn(-c3ccccc3)c(=O)c2Br)cc1	1.31% [at 46.1 µM] (inactive)	
c1ccc2c(c1)C(=NC1CCCCC1)NC2=NC1CCCCC1		5.8 µM (active)
CC1CC(C)CN(CCC(=O)Nc2ccc3c(c2)CCC3)C1 (centres undefined)		7.3 µM (active)
CC(=O)c1ccc(S(=O)(=O)N(C)CCCC(=O)N(C)Cc2ccccc2F)cc1	4.44% [at 46.1 µM] (inactive)	
O=C(Nc1cccc2c1CCCC2)c1ccc(F)cc1	16.4% (inactive)	
Cc1cccc(-n2nc3c(c2NC(=O)c2cc4ccccc4o2)CS(=O)(=O)C3)c1	0.783% (inactive)	
Cc1c(NC(=O)C(C)OC(=O)c2ccccc2O)c(=O)n(-c2ccccc2)n1C (centres undefined)	-14.6% (inactive)	
CC(C)c1ccc(-c2noc(C3CCCN(S(C)(=O)=O)C3)n2)cc1 (centres undefined)	-30.6% (inactive)	
CN(CC(=O)Nc1ccc(C(N)=O)cc1)S(=O)(=O)c1ccc2c(c1)OCCO2	8.9% [at 46.1 µM] (inactive)	
CC1(C)CC2CC(C)(CN2c2ncnc3ccc(Br)cc23)C1 (centres undefined)		6.31 µM (active)

SMILES	activity change, negative = inhibition	Potency
CCOC(=O)N1CCN(C(=O)C2CCCN(c3ncnc4c3sc3cccc(F)c34)C2)CC1 (centres undefined)	-6.64% [at 46.1 µM] (inactive)	
O=C(O)c1ccc2c(=O)n3c(nc2c1)/C(=C/c1ccc(OC(F)F)cc1OC(F)F)CC3	14.9% [at 46.1 µM] (inactive)	
Cc1ccc(OCC(=O)N/N=C\c2ccco2)c(C)c1	6.47% (inactive)	
COc1ccc(/C=C/c2noc(-c3ccccc3O)n2)cc1OC	-4.78% [at 46.1 µM] (inactive)	
CC(=O)NCCC(=O)Nc1nc(-c2ccc3c(c2)OCCO3)cs1	-1.66% [at 46.1 µM] (inactive)	
Oc1cccc(C2c3[nH]c4ccccc4c3CCN2Cc2cnn(-c3ccccc3)c2)c1 (centres undefined)	-8.18% [at 46.1 µM] (inactive)	
CC1=C(C(=O)NC2CC(C)(C)Cc3c2cnn3-c2ccc(C)cc2)OCCO1 (centres undefined)	-19.3% (inactive)	
Cc1ccc(/C=N/NC(=O)C2=NNC(c3ccccc3)(c3ccccc3)C2)c(O)c1		8.91 µM (active)
Cn1c(=O)c2c(nc(NCCNC(=O)c3ccco3)n2Cc2ccccc2F)n(C)c1=O	-2.49% [at 46.1 µM] (inactive)	
COc1ccc(N(CC(=O)N2CCOCC2)S(=O)(=O)c2ccccc2)cc1Cl	16.6% (inactive)	
Cc1cc(C)c(S(=O)(=O)N2CCCC2CNC(=O)c2ccc3c(c2)OCO3)c(C)c1 (centres undefined)	17.5% (inactive)	
CCOC(=O)C1CCCN(C(=O)C2CCN(S(=O)(=O)c3ccc(Cl)c(C(F)(F)F)c3)CC2)C1 (centres undefined)	-20.9% (inactive)	
COc1cc(-n2c(=S)[nH]c3ccc(C)cc3c2=O)c(Cl)cc1Cl		5.62 µM (active)
C=CC1=C(C)C2=NC1=CC1=NC(=CC3=NC(=CC4=NC(=C2)C(C)=C4CCC(=O)O)C(CCC(=O)O)=C3C)C(C=C)=C1C	-14.8% (inactive)	
CCCc1cc(=O)[nH]c(SCC(=O)Nc2ccc(S(=O)(=O)N3CCCC3)cc2)n1	-1.04% [at 46.1 µM] (inactive)	
O=C(NCC(=O)N1CCN(c2ncc(C(F)(F)F)cc2Cl)CC1)c1ccc(Br)o1	-29.7% (inactive)	
CCOCCCN1C(=O)C2C(C(=O)Nc3ccc(OCC)cc3)C3C=CC2(O3)C1C(=O)NC1CCCCC1 (centres undefined)	-0.0854% [at 46.1 µM] (inactive)	
CC(NC(=O)c1cccc(S(=O)(=O)N2CCc3ccccc3C2)c1)c1ccco1 (centres undefined)	-28.7% (inactive)	
Cc1nn(-c2ccc(F)cc2)c(Cl)c1/C=C(/CCC(=O)O)c1nc2ccccc2s1	13.4% (inactive)	
CC1CCCCC1NC(=O)c1cn(C)c2ccc(S(=O)(=O)N3CCOCC3)cc2c1=O (centres undefined)	19% [at 46.1 µM] (inactive)	
COc1cc(CC(=O)Nc2nc(-c3ccc(F)c(F)c3)cs2)cc(OC)c1OC		7.94 µM (active)
CCN(CC)S(=O)(=O)c1ccc(CNC(=O)CN2C(=O)NC3(CCc4ccccc43)C2=O)cc1 (centres undefined)	5.63% (inactive)	

SMILES	activity change, negative = inhibition	Potency
COC(=O)C1CCCCN1C(=O)c1ccc(OC2CCN(C(C)=O)CC2)c(OC)c1 (centres undefined)	7.23% (inactive)	
CCOc1ccc(C2C(C(=O)O)c3ccccc3C(=O)N2CCN2CCOCC2)cc1 (centres undefined)	4.39% (inactive)	
O=C(CCc1nnc2ccc(NCc3ccccc3Cl)nn12)NCC1CCN(C2CCCC2)C1 (centres undefined)	-0.332% [at 46.1 µM] (inactive)	
O=C(Nc1ccc(S(=O)(=O)N2CCOCC2)cc1)C1CCN(S(=O)(=O)c2ccc(Cl)cc2)CC1	3.31% (inactive)	
CCOc1ccc(CCNC(=O)COC(=O)C2CCN(S(=O)(=O)c3ccccc3)CC2)cc1OCC	2.99% (inactive)	
COc1ccc(-n2c(C)nc3c(cnn3-c3ccc(F)cc3)c2=O)cc1	13% [at 46.1 µM] (inactive)	
Cc1ccc(CN2CCN(Cc3ccc4ncccc4c3)CC2CCO)cc1 (centres undefined)	-22.5% [at 46.1 µM] (inactive)	
Cc1ccc(N2CC(C(=O)N3CCC4(CC3)CC(=O)c3ccccc3O4)CC2=O)cc1C (centres undefined)	-13.8% (inactive)	
Cc1ccc(CSCC(=O)N(C)CC(=O)Nc2cccc(F)c2)cc1	-2.21% [at 46.1 µM] (inactive)	
CC(C)CO/N=C1\C[C@@H](O)[C@@H](O)[C@@H]2[C@@H]3C(=O)N(C[C@@H]4CCCO4)C(=O)[C@@H]3CC[C@@H]12	-9.86% [at 14.2 µM] (inactive)	
CC(=O)c1cccc(NC(=O)Nc2ccc(C)cc2)c1	-2.02% (inactive)	
O=C(O)[C@@H]1CCCN1c1ncnc2sc3c(c12)CCC3	-4.19% (inactive)	
Cc1ccccc1N/N=C/c1ccc(N2CCOCC2)cc1	22.1% (inactive)	
Cc1cccc(NC(=O)/C=C/c2ccc3c(c2)OCO3)n1		6.51 µM (active)
COc1ccccc1N1CCC(N2CCN(CC(C)(C)C)C(CCO)C2)CC1 (centres undefined)	-13.7% [at 46.1 µM] (inactive)	
Cc1cnc(NC(=O)CSc2nnc(-c3ccc(Cl)cc3Cl)n2N)s1	0% (inactive)	
Cc1cc(Oc2ccccc2)nc(N2CCOCC2)n1	0.114% (inactive)	
Nc1nc(Nc2ccccc2)nc(NCCO)c1[N+](=O)[O-]	1.16% (inactive)	
Cc1ccc(NNC(=O)c2cccs2)cc1Cl		6.31 µM (active)
Cc1ccc(-c2cn3cc(C)ccc3n2)cc1		0.316 µM (active)
